Source: PubChem BioAssay (NCATS)
Several values for one entry are separate records, joined by “and”; a condition that tells them apart may be missing. Identical values can stand only once. Records with an inconclusive call do not appear. Activity calls are given as the source filed them. Calls come from the whole dose curve; as a rule, active = well fitted curve in the direction sought with a large enough effect; inconclusive = small, poorly fitted or top-dose-only effect, or another doubt; inactive = no such curve, though single readings can be large; an effect the other way counts as inactive or inconclusive.

Experiments:
[1] = system: CRL-7250; assay: Cytotoxic Profiling of Annotated Libraries Using Quantitative High-Throughput Screening (AID 1296008); conditions: Five cell lines viability, CellTiter-Glo ATP luminescence, 48-72 h; max response: active compounds read low; note: nearly all actives have a fitted effect of over 60% in size; note: potency is the fitted concentration of half-maximal effect; for max response: % is set by controls: 0 for no effect and ±100 for the full control effect
Outline: (§1)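 Compounds were pin-transferred onto cells and incubated 48 or 72 hr at 37 degree Celsius, 95% humidity. CellTiter-Glo was added, plates sat 10 min at room temperature, then ATP-coupled luminescence was imaged as the viability read-out.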

[2] = system: KB-3-1; assay: as above; conditions: Five cell lines viability, CellTiter-Glo ATP luminescence, 48-72 h; max response: active compounds read low
Outline: as §1

[3] = system: NIH3T3; assay: as above; conditions: Five cell lines viability, CellTiter-Glo ATP luminescence, 48-72 h; max response: active compounds read low
Outline: as §1

[4] = system: C33A; assay: Primary qHTS to identify gynecologic anti-cancer compounds using libraries of approved drugs and bioactive compounds (AID 1345084); conditions: Gynecologic cancer cell panel viability, ATPlite luminescence, 48 h; series mostly up to 57.5 µM; note: nearly all actives have a fitted effect of over 55% in size; note: potency is the fitted concentration of half-maximal effect
Outline: (§2)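 Cells, 1,000 per well, plated 16 h, then exposed 48 h at 37 C to compounds. Viability by ATPlite luminescence after 15 min at room temperature.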

[5] = system: CASKI; assay: as above; conditions: Gynecologic cancer cell panel viability, ATPlite luminescence, 48 h; series mostly up to 57.5 µM
Outline: as §2

[6] = system: Es-2; assay: as above; conditions: Gynecologic cancer cell panel viability, ATPlite luminescence, 48 h; series mostly up to 57.5 µM
Outline: as §2

[7] = system: HeLa; assay: as above; conditions: Gynecologic cancer cell panel viability, ATPlite luminescence, 48 h; series mostly up to 57.5 µM
Outline: as §2

[8] = system: Hek293T; assay: as above; conditions: Gynecologic cancer cell panel viability, ATPlite luminescence, 48 h, control line for the selectivity index; series mostly up to 57.5 µM
Outline: as §2

[9] = system: JEG-3; assay: as above; conditions: Gynecologic cancer cell panel viability, ATPlite luminescence, 48 h; series mostly up to 57.5 µM
Outline: as §2

[10] = system: OV90; assay: as above; conditions: Gynecologic cancer cell panel viability, ATPlite luminescence, 48 h; series mostly up to 57.5 µM
Outline: as §2

[11] = system: CAOV3; assay: as above; conditions: Gynecologic cancer cell panel viability, ATPlite luminescence, 48 h; series mostly up to 57.5 µM
Outline: as §2

[12] = system: HEK293; assay: Cytotoxic Profiling of Annotated Libraries Using Quantitative High-Throughput Screening (AID 1296008); conditions: Five cell lines viability, CellTiter-Glo ATP luminescence, 48-72 h; max response: active compounds read low; note: nearly all actives have a fitted effect of over 60% in size; note: potency is the fitted concentration of half-maximal effect; for max response: % is set by controls: 0 for no effect and ±100 for the full control effect
Outline: as §1

[13] = system: HaCat; assay: as above; conditions: Five cell lines viability, CellTiter-Glo ATP luminescence, 48-72 h; max response: active compounds read low
Outline: as §1

[14] = system: NIH3T3; assay: qHTS assay to identify novel small-molecules to repurpose for Merkel cell carcinoma treatment (AID 1296009); conditions: MCC and control cell lines, CellTiter-Glo viability, 72 h; series mostly up to 44.8 µM; note: nearly all actives have a fitted effect of over 60% in size
Outline: (§3)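 qHTS format: cells treated with library compounds in DMSO across 8 (NPC) or 11 (MIPE) concentrations. Readout after 72 hr at 37 degree celsius was CellTiter-Glo luminescence.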

[15] = system: HACAT; assay: as above; conditions: MCC and control cell lines, CellTiter-Glo viability, 72 h; at 44.8 µM (top of the series) unless noted
Outline: as §3

Cn1ccc(NC(=O)c2cc(Oc3ccc(C(=O)N4CCC4)c(F)c3)c3c(c2)OC(C)(C)C3)n1
inactive: max response [1] 3.93% | max response [2] 1.91% | max response [3] 4.11% | Potency [4] | Potency [5] | Potency [6] | Potency [7] | Potency [8] | Potency [9] | Potency [10]

O=C(c1c(F)ccc(NS(=O)(=O)N2CC[C@@H](F)C2)c1F)c1c[nH]c2ncc(-c3cnc(C4CC4)nc3)cc12
active: Potency [1] 23.1 µM
inactive: max response [2] -23.7% | Potency [4] | Potency [5] | Potency [7] | Potency [8] | Potency [9]

OC[C@H]1O[C@@H](OC/C=C/c2ccc(O)cc2)[C@H](O)[C@@H](O)[C@@H]1O
inactive: max response [1] -28.9% | max response [2] -4.8% | max response [3] -11.1% | Potency [4] | Potency [11] | Potency [5] | Potency [6] | Potency [7] | Potency [8] | Potency [9] | Potency [10]

CNc1cccc(CCOc2ccc3c(c2)CN(CC(F)(F)F)C(=O)[C@H](CC(=O)O)C3)n1
active: Potency [1] 0.082 µM | Potency [3] 0.116 µM
inactive: max response [2] -2.45% | Potency [4] | Potency [11] | Potency [5] | Potency [6] | Potency [7] | Potency [8] | Potency [9] | Potency [10]

COc1ccc(S(=O)(=O)N2CCC[C@H]2C(=O)Nc2cc(C)cc(C)c2)cc1
inactive: max response [1] 2.15% | outcome [2] | max response [3] 0.512% | Potency [4] | Potency [11] | Potency [5] | Potency [6] | Potency [7] | Potency [8] | Potency [9] | Potency [10]

CCCCc1c(-c2ccc(OC)cc2)[nH]c2nccnc12
inactive: outcome [1] | max response [2] 2.93% | Potency [11] | Potency [5] | Potency [6] | Potency [7] | Potency [8] | Potency [9] | Potency [10]

COc1ccnc(CS(=O)c2nc3cc(OC(F)F)ccc3[nH]2)c1OC (stereo not drawn)
inactive: max response [1] -13.2% | max response [2] -2.25% and -1.6% | Potency [4] | Potency [11] | Potency [5] | Potency [6] | Potency [7] | Potency [8] | Potency [9] | Potency [10]

COc1ccc(CCCN2CCC(COC(c3ccccc3)c3ccccc3)CC2)cc1
inactive: max response [1] -2.98% | max response [2] -17.2% | Potency [4] | Potency [11] | Potency [5] | Potency [6] | Potency [7] | Potency [8] | Potency [9] | Potency [10]

CC(=O)NC(C(=O)O[C@H]1CCC(C)(C)[C@@H]2CC=C3C(=O)OCC3(O)[C@@]12C)C(C)C (stereo partly drawn)
inactive: max response [12] -20.5% | max response [13] 3.16% | outcome [3] | Potency [14] | Potency [11] | Potency [5] | Potency [6] | Potency [7] | Potency [8] | Potency [9]

C/C(=N\N=C(N)N)c1cc(NC(=O)CCCCCCCCC(=O)Nc2cc(/C(C)=N/N=C(N)N)cc(/C(C)=N/N=C(N)N)c2)cc(/C(C)=N/N=C(N)N)c1
active: Potency [12] 7.31 µM
inactive: outcome [13] | max response [3] 0.565% | outcome [15] | Potency [5] | Potency [7] | Potency [8] | Potency [9]

Cc1nc(NC(=O)N2CCCC2C(N)=O)sc1-c1ccnc(C(C)(C)C(F)(F)F)c1 (stereo not drawn)
inactive: Potency [4] | Potency [6] | Potency [8] | Potency [9]
active: Potency [12] 10.3 µM | Potency [13] 2.31 µM | Potency [3] 9.2 µM | Potency [5] 3.55 µM

Cc1cc(F)ccc1[C@H]1C[C@@H](N2CCN3C(=O)CC[C@H]3C2)CCN1C(=O)N(C)[C@H](C)c1cc(C(F)(F)F)cc(C(F)(F)F)c1
inactive: max response [1] 2.7% | outcome [3] | Potency [14] | Potency [4] | Potency [11] | Potency [5] | Potency [6] | Potency [7] | Potency [9] | Potency [10]

COc1cc(OC)c(NC(=O)c2ccc(Cc3cc4c(cc3C)C(C)(C)CCC4(C)C)o2)c(OC)c1
inactive: max response [13] 3.56% | max response [3] 4.87% | Potency [4] | Potency [11] | Potency [5] | Potency [6] | Potency [7] | Potency [8] | Potency [9] | Potency [10]
active: Potency [12] 20.6 µM

Cn1cc(-c2ccc3c(c2)CCN3C(=O)Cc2cccc(C(F)(F)F)c2)c2c(N)ncnc21
active: Potency [1] 16.4 µM
inactive: max response [3] -21.2% | Potency [4] | Potency [11] | Potency [5] | Potency [6] | Potency [7] | Potency [8] | Potency [9] | Potency [10]

NC(=O)N1CCC(CC(=O)N2CCC(C3c4ncc(Br)cc4CCc4cc(Cl)cc(Br)c43)CC2)CC1 (stereo not drawn)
inactive: max response [1] -10.9% | max response [3] 2.37% | Potency [4] | Potency [11] | Potency [5] | Potency [6] | Potency [7] | Potency [9]

CS(=O)(=O)Nc1ccc2oc3c(OC(F)F)ccc(C(=O)Nc4c(Cl)cncc4Cl)c3c2c1
inactive: max response [1] -13.5% | max response [3] -9.63% | Potency [4] | Potency [11] | Potency [5] | Potency [6] | Potency [8] | Potency [9] | Potency [10]

CO[C@H]1C[C@@H]2CC[C@@H](C)[C@@](O)(O2)C(=O)C(=O)N2CCCC[C@H]2C(=O)O[C@H]([C@@H](C)C[C@@H]2CC[C@@H](O)[C@H](OC)C2)CC(=O)[C@H](C)/C=C(\C)[C@@H](O)[C@@H](OC)C(=O)[C@H](C)C[C@H](C)/C=C/C=C/C=C/1C
active: Potency [12] 0.0073 µM
inactive: max response [13] -8.22% | max response [3] -0.671% | Potency [4] | Potency [11] | Potency [5] | Potency [6] | Potency [7] | Potency [8] | Potency [9]
